Where “and” joins values, the source holds several entries; their conditions need not be identical. Identical values can stand only once. Results filed as inconclusive are left out. Calls of active or inactive are those of the source. Calls follow the shape of the dose curve; as a rule, active = well fitted activation curve with a large enough effect; inconclusive = small, poorly fitted or top-dose-only effect; inactive = no such curve, though single readings can be large or run the other way.
Biological target: Cellular tumor antigen p53 (Homo sapiens) (UniProt P04637)
Sequence (P04637 whole entry, looked up): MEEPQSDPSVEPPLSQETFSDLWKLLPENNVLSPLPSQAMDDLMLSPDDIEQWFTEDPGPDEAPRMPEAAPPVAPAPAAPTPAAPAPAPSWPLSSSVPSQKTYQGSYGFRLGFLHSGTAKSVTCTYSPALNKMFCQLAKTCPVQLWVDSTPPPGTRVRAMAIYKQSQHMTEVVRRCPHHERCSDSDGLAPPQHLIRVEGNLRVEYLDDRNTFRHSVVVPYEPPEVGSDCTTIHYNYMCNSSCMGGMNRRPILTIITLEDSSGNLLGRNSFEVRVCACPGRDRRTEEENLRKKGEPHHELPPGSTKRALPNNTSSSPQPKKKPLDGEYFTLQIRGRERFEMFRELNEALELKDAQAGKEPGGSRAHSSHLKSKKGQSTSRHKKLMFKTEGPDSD
Test: Primary qHTS for small molecule compounds that upregulate eGFP-tagged delta133p53alpha (in N-terminal) cells. (AID 2060322); also: nearly all actives have a fitted effect of over 75% in size;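 as to activation: cells pre-induced with doxycycline then dosed without doxycycline; series mostly up to about 56 µM; 0% = DMSO vehicle and 100% = reference activator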
Conditions: NCI-H358 eGFP-delta133p53alpha fluorescence, 24 h; activation: active compounds read high
In short: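 NCI-H358 cells pre-induced 24 h with 10 ng/ml doxycycline for eGFP-delta133p53alpha, plated dox-free and exposed 24 h at 37C to titrated compounds. Fixed, Hoechst-stained; gated GFP peak intensity by laser scanning cytometry, normalized to DMSO (0%) and 57.5 uM 5-azacytidine (100%).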
Potency is read from the fitted curve at half-maximal effect.

SMILES | activation | Potency
Cc1cc(C(=O)N2CCCCc3ccccc32)ccc1CNC(=O)N1CCC[C@H]1C(=O)N(C)C | 4.3% (inactive) | 
CNCCCC1(c2ccccc2)OC(C)(C)c2ccccc21 (stereo not given) | -11.9% (inactive) | 
CCC(C(C)O)n1ncn(-c2ccc(N3CCN(c4ccc(OCC5COC(Cn6cncn6)(c6ccc(F)cc6F)C5)cc4)CC3)cc2)c1=O (stereo not given) | 5.25% (inactive) | 
c1ccc(CN(CC2=NCCN2)c2ccccc2)cc1 | 0.837% (inactive) and -3.82% (inactive) | 
COc1cc(NC(=O)c2cc(C3CC3)on2)c(OC)cc1Cl | -12.4% (inactive) | 
COc1cccc(-c2cc(NCc3ccc4c(c3)OCO4)nc(N)n2)c1 | -3.82% (inactive) | 
COc1ccc(-c2nc(-c3cc(C(F)(F)F)cc(C(F)(F)F)c3)n(Cc3ccc(C(N)=O)cc3)c2-c2ccc(OC)cc2)cc1 | -11% (inactive) | 
CC1(C)CCC(C)(C)c2cc(C3(c4ccc(C(=O)O)cc4)OCCO3)ccc21 | 2.39% (inactive) | 
O=C(Nc1ccc(CN2CCOCC2)cc1)c1ccc(-c2cccc(Cl)c2)o1 | -8.59% (inactive) | 
NS(=O)(=O)c1ccc(N2CCN(CC[C@@H]3OCCc4ccccc43)CC2)cc1 | 16.7% (inactive) | 
O=C(NCCCN1CCC2(CC1)OCc1ccccc12)[C@H]1CCCN1Cc1ccccc1 | 0.477% (inactive) | 
CN[C@@H]1[C@@H](O)[C@@H](O[C@@H]2[C@@H](O)[C@H](O[C@H]3O[C@@H]([C@@H](C)NC)CC[C@H]3N)[C@@H](N)C[C@H]2N)OC[C@]1(C)O | -8.59% (inactive) | 
CCn1c2ccccc2c2cc(CNC)ccc21 | 12.4% (inactive) | 
Cc1onc(-c2ccccc2Cl)c1C(=O)N(C)c1ccc(Cl)cc1 | -1.43% (inactive) | 
COc1ccc(Cl)cc1[C@@]1(F)C(=O)Nc2cc(C(F)(F)F)ccc21 | 24.8% (inactive) | 
O=C(NCCCn1ccnc1)c1cc(-c2ccco2)on1 | -9.07% (inactive) | 
O=C(CC1NCCC[C@H]1O)Cn1cnc2cc(Br)c(Cl)cc2c1=O (stereo not given in full) | 5.25% (inactive) | 
CCC1C(=O)N(C)c2cnc(Nc3ccc(C(=O)NC4CCC(N5CCN(CC6CC6)CC5)CC4)cc3OC)nc2N1C(C)C (stereo not given) | 37.2% (inactive) | 
CS(=O)(=O)NCC1CCC(Nc2nc3c(s2)CCSc2ccccc2-3)CC1 (stereo not given) | -6.21% (inactive) | 
CC(NC(=O)CCc1nc2ccccc2c(=O)[nH]1)c1ccccc1 (stereo not given) | -1.43% (inactive) | 

SMILES | activation | Potency
CN(C)c1nc(Cc2ccc(NC(=O)c3ccc4ccccc4c3)cc2)nc(Cl)c1CC(=O)O | -3.03% (inactive) and -7.64% (inactive) | 
CCNC(=O)N1CCCN(c2ccc(C(=O)NCCc3ccc(Cl)cc3Cl)cc2NC(=O)c2cccc(Cl)c2)CC1 | 1.91% (inactive) | 
CCc1c(CC(N)=O)c2cc(OCCCP(=O)(O)O)ccc2n1Cc1ccccc1 | 2.86% (inactive) | 
CC[C@H]1CN(c2nc(N)c(C(N)=O)nc2Cl)CCN1C1CCN(Cc2ccc(Cl)cc2)CC1 | 3.34% (inactive) | 
CC(C)CCNc1ncccc1C(=O)N1CCN(Cc2ccccc2)CC1 | -4.3% (inactive) | 
CCCc1ccc(OCC(=O)N(Cc2nc(-c3cccnc3)no2)C(C)C)cc1 | -11.5% (inactive) | 
Cc1c(C(=O)Nc2ccc(N3CC(C)OC(C)C3)nc2)cccc1-c1ccc(OC(F)(F)F)cc1 (stereo not given) | 20% (inactive) | 
COCCN1CCC(C(=O)NO)(S(=O)(=O)c2ccc(Oc3ccc(OC(F)(F)F)cc3)cc2)CC1 | -13.4% (inactive) | 
CC1(C)CCC(C)(C)c2cc(C#Cc3ccc(C(=O)O)cc3)ccc21 | -5.25% (inactive) | 
O=C(NCCN1CCC(n2c(=O)[nH]c3ccccc32)CC1)c1ccc2ccccc2c1 | -1.43% (inactive) | 
O=C(c1cn(Cc2cncn2Cc2ccc(Br)cc2)cc1-c1cccc2ccccc12)N1CCOCC1 |  | 26.9 µM (active)
Cc1nc(C(=O)N2CCC[C@H]2Cc2nnc(-c3ccccc3)o2)c(-c2ccccc2F)s1 | 3.82% (inactive) | 
Cc1cc(-c2nncc3c(C(C)(C)C)c(OCc4ncnn4C)nn23)no1 | 6.68% (inactive) | 
CCC(C)n1cc(C)c2c(C(=O)NCc3c(C)cc(C)[nH]c3=O)cc(-c3ccc(N4CCNCC4)nc3)cc21 (stereo not given) | -3.34% (inactive) | 
CN(C)C(=O)NC1(c2ccccc2)CCN(CCC[C@]2(c3ccc(Cl)c(Cl)c3)CCCN(C(=O)c3ccccc3)C2)CC1 | 13.4% (inactive) | 
COc1cc(-c2cn(C3CCc4c(F)cccc4N(CC(F)(F)F)C3=O)nn2)ccc1-n1cnc(C)c1 (stereo not given) | 6.68% (inactive) | 
Cc1onc(-c2c(Cl)cccc2Cl)c1CC(=O)NCc1ccc(OCC(F)(F)F)nc1 | -9.07% (inactive) | 
CCNC(=O)c1noc(-c2cc(Cl)c(O)cc2O)c1-c1ccc(OC)cc1 | -6.68% (inactive) | 
CCNC(=O)[C@H]1O[C@H](n2cnc3c(NCC(c4ccccc4)c4ccccc4)nc(C(=O)NCCNC(=O)NC4CCN(c5ccccn5)CC4)nc32)[C@H](O)[C@@H]1O | -9.55% (inactive) | 
COc1cc(C(=O)NCC2(N(C)C)CCCC2)cc(OC)c1OCc1ccccc1 | -8.11% (inactive) | 

Source: PubChem BioAssay (NCATS)
